Screens from PubChem.
This excerpt belongs to a sample that is enriched for hits.
a7 integrin act – activates integrin-mediated alleviation for muscular dystrophy | actives 0.064% (n = 350,000) | Potency, µM (top dose mostly 38.3 µM), most hits filed as activators | alpha7betagal myoblasts, beta-gal FDG fluorescence, 48 h | AID 624291; further: nearly all actives have a fitted effect of over 60% in size
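Alpha7betagal+/- myoblasts (passage 13) were plated 16-24 hr, then exposed to compounds (1:260 dilution of DMSO stock) for 48 hours at 37C. After MPER lysis, β-galactosidase reporter activity was read as FDG fluorescence (ex 480/em 540) after 30 minutes.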
ERG-DNA inh – ERG Ets/DNA interaction inhibition. P11308. fluorescence polarization, His-ERG Ets domain / labelled DNA. Potency, µM (series often up to 76.9 µM), hits mostly inhibitors. actives 0.028% (n = 370,000); active means well fitted inhibition curve with a large enough effect in the polarisation, with a control signal flat; inconclusive means small, poorly fitted or top-dose-only effect, or effect the other way, or a change in a side signal; inactive means no such curve, though single readings can be large or run the other way; the % refers to the polarisation;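 further: polarization taken with two DNA probes labelled with fluorescein and Texas red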
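His-tagged ERG Ets domain (1 uM in the protein solution; 300mM KCl, 50mM Tris-HCl, 1mM EDTA, 1mM DTT, pH 7.5) received compound, then a probe mix of 5 nM fluorescein-DNA and 100nM Texas-615-DNA. Fluorescence polarization was read for both dyes.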
Giardia kill – kills Giardia lamblia; actives 0.15% (n = 340,000); activity change, % at 7.66 µM, hits read low; AID 540267; Giardia lamblia trophozoite viability; in the data active means activity change below about -80%; inconclusive means between about -30% and that limit;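 further: parasites exposed to compound for two days anaerobically before the ATP read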
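Trophozoite viability was measured as ATP-dependent luminescence, read 15-30 min after reagent addition. Before that, parasites at 100 cells/well were exposed to compounds for 48 h, anaerobically, at 37 deg C.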
VP16 counter – Gal4-VP16 reporter inhibition counter-screen | Drosophila S2 Gal4-VP16 UAS-luciferase, luminescence, 20 h | Potency, µM (doses to about 53.6 µM), most hits filed as inhibitors | actives 3.5% (n = 310,000);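 further: Gal4-VP16 expression switched on by copper sulfate through the metallothionein promoter; nearly all actives have a fitted effect of over 50% in size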
RORg inh – blocks mouse ROR gamma transcriptional activity; Drosophila S2 Gal4-RORgamma UAS-luciferase reporter, 20 h; Potency, µM (series often up to 53.6 µM), most hits filed as inhibitors; actives 5.4% (n = 310,000); AID 2551; further: nearly all actives have a fitted effect of over 60% in size
Target sequence (P51450 whole entry, looked up, the tested form may be a part): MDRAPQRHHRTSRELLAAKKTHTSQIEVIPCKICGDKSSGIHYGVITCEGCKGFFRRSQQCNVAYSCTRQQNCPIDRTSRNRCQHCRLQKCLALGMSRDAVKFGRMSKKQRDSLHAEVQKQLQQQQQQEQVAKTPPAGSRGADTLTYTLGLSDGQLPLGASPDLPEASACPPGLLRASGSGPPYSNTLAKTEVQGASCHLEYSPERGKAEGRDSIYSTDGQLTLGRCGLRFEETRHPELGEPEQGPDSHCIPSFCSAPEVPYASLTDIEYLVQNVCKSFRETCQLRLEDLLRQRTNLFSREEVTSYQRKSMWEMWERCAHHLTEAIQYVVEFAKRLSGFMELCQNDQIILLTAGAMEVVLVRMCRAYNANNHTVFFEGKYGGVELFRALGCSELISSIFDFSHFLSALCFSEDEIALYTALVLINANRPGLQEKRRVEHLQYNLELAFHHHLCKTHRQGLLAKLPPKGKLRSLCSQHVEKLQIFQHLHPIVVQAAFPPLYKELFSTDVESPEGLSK
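Luminescence from a UAS-regulated Photinus luciferase reporter in stably transfected Drosophila Schneider cells is measured; decreased signal marks ROR gamma inhibition. Fusion expression is induced by 700 uM copper sulfate for 20 hr.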
Each line names hits and unclear results; the compound was inactive in the other large screens. Unless noted, the call rests on the fitted dose curve; in most records, active means well fitted curve in the direction sought with a large enough effect; inconclusive means small, poorly fitted or top-dose-only effect, or another doubt; inactive means no such curve, though single readings can be large; an effect the other way counts as inactive or inconclusive.

CC(C)Oc1cccc(C(=O)NC(=S)Nc2ccccc2)c1	VP16 counter 5µM, RORg inh inconclusive
CCn1c(=S)[nH]c2cc(Cl)ccc21	VP16 counter 25µM, RORg inh 5.6µM
O=C(N/N=C\c1ccccn1)c1cccc(C(=O)N/N=C\c2ccccn2)n1	none (no result: VP16 counter, RORg inh)
N=c1c(-c2nc3ccccc3[nH]2)cc(C(=O)c2ccco2)nn1-c1ccccc1	VP16 counter 5µM, RORg inh 2.8µM
CCn1c2ccccc2c2cc(NC(=O)CSc3nnc(-c4ccccc4)o3)ccc21	none
Oc1c(CN2CCN(c3ccccc3)CC2)cc(Br)c2cccnc12	VP16 counter 0.89µM, RORg inh 0.56µM
COc1ccc(-c2cc(=O)c3cc(F)ccc3[nH]2)cc1	none
O=C(Nc1nnc(-c2cccs2)o1)c1cccc(Oc2ccccc2)c1	VP16 counter 0.56µM, RORg inh 0.28µM
Oc1ccc2ccccc2c1C=NNc1ccccn1	none (no result: VP16 counter, RORg inh)
CC1(C)Cc2c(oc3ncn4ncnc4c23)CO1	none
CC(C)Cn1c(-c2ccc(Br)cc2)c[nH]c1=S	VP16 counter 1.6µM, RORg inh 0.63µM
O=C(Nc1nnc(SCC(=O)N2CCCc3ccccc32)s1)c1cccc2ccccc12	RORg inh inconclusive
COc1cc(CNS(=O)(=O)c2ccc3c(c2)CC(C)N3C(C)=O)cc(OC)c1OC (centres undefined)	a7 integrin act inconclusive, VP16 counter 22.4µM
Cc1cc(C(=O)Nc2sc3c(c2C#N)CCC(C)C3)no1 (centres undefined)	VP16 counter inconclusive, RORg inh inconclusive
Cc1onc(-c2ccccc2)c1C(=O)Nc1sc2c(c1C#N)CCC2	none
COC(=O)C/C=C\[C@H](C)[C@H](CO)NS(=O)(=O)c1ccc(C)cc1	none (no result: a7 integrin act, ERG-DNA inh, Giardia kill)
Cc1c(C(=O)NC(Cc2ccccc2)c2nc3ccccc3[nH]2)cccc1[N+](=O)[O-] (centres undefined)	none
CC[C@@H](C)[C@H](CNC)NC[C@@H](Cc1cccc2ccccc12)NCCc1cccc(C(F)(F)F)c1	VP16 counter inconclusive, RORg inh 12.6µM
CCc1cc(C(=O)N/N=C/c2ccc(O)cc2O)c2ccccc2n1	VP16 counter inconclusive, RORg inh 11.2µM
C/C(CC(=O)N1CCN(C=O)CC1)=N\NC(=O)c1ccc([N+](=O)[O-])cc1	VP16 counter inconclusive, RORg inh 8.91µM
COc1ccc(-n2c(=O)c3ccccc3n(Cc3cccc(C)c3)c2=O)cc1	none (no result: a7 integrin act, Giardia kill, VP16 counter, RORg inh)
Cc1c(C(c2ccccc2)c2c(C)n(C)n(-c3ccccc3)c2=O)c(=O)n(-c2ccccc2)n1C	none
NC(C(=O)O)c1nn[nH]n1 (centres undefined)	none (no result: a7 integrin act, ERG-DNA inh)
CC12CCC(=O)N1C(C(=O)NCCc1ccccc1)CS2 (centres undefined)	VP16 counter 15.8µM, RORg inh 7.94µM
CC(=O)CC1(OC(C)=O)C(=O)N(C)c2ccccc21 (centres undefined)	VP16 counter 14µM, RORg inh 6.3µM
CCOC(=O)/C(C#N)=N/Nc1ccc(S(=O)(=O)N2CCc3ccccc32)cc1	RORg inh inconclusive
CCCCN(CCCC)S(=O)(=O)c1ccc(C(=O)Nc2nnc(CSC)o2)cc1	VP16 counter 0.89µM, RORg inh 0.32µM
CCOc1c(OC(C)=O)ccc(/C=C/c2ccc3cccc(OC(C)=O)c3n2)c1[N+](=O)[O-]	VP16 counter 3.55µM, RORg inh 3.16µM
Cc1cccc(-n2c(-c3csc(C(C)C)c3)n[nH]c2=S)c1	VP16 counter inconclusive, RORg inh 1.6µM
Nc1ccccc1SC1CC(=O)N(c2ccc3c(c2)OCO3)C1=O (centres undefined)	none
COc1ccc(C(C[N+](=O)[O-])c2c(C)[nH]n(-c3ccccc3)c2=O)cc1 (centres undefined)	VP16 counter inconclusive, RORg inh 13µM
Cc1nc(N2CCOCC2)c2nc(-c3ccccc3)n(CC3CCN(C)CC3)c2n1	none (no result: a7 integrin act, ERG-DNA inh, Giardia kill)
CCc1nc(N2CCN(Cc3ccc4c(c3)OCO4)CC2)c2oc3ccccc3c2n1	RORg inh 13µM
